Bioassay records as filed in PubChem.
Rows were chosen to be rich in hits. Some 5.7% of all compounds tested hit in one or more screens of this group.
KB-V1 cytotox – KB-V1 MDR subline cytotoxicity | KB-V1 MDR cells viability, CellTiter-Glo, 72 h | Potency, µM (titrated, usually from 46.1 µM), usual class: cytotoxic | actives 3.4% (n = 400,000); note: nearly all actives have a fitted effect of over 60% in size
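KB-V1 MDR subline cells in DMEM (phenol-red free, 10% FBS) exposed to compounds in qHTS concentration series for 72 h at 37 degrees C. Viability read by CellTiter-Glo luminescence; concentration-effect curves fitted after normalization and correction.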
HT1080 IDH1KD tx – toxicity to HT-1080 IDH1 knockdown cells (counter line). actives 2% (n = 360,000). Potency, µM (series often up to 46.1 µM), for the others: at the highest dose activity, negative = toxicity, most hits filed as cytotoxic. AID 686971. HT-1080 IDH1 knockdown viability, ATP luminescence, 48 h;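 note: 0% = DMSO wells and -100% = cell-free medium wells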
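Using the IDH1-knockdown HT-1080 line run in the same batch and compound series as the NT line, viability after 48 h at 37 °C was determined by CellTiter-Glo luminescence and expressed as % activity.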
KB-3-1 tox – kills parental KB-3-1 adenocarcinoma cells; KB-3-1 viability, CellTiter-Glo ATP luminescence, 72 h; Potency, µM (series often up to 46.1 µM), actives largely listed as cytotoxic; actives 1.4% (n = 400,000); AID 1347075; note: nearly all actives have a fitted effect of over 60% in size
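Screening of KB-3-1 cells (DMEM, 10% FBS, phenol-red free) ran from lowest to highest compound concentration; after 72 h at 37 °C viability was read luminescently and curves fitted.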
HT1080-NT tox – kills 2HG-producing HT-1080-NT fibrosarcoma cells; HT-1080-NT fibrosarcoma viability, CellTiter-Glo ATP luminescence, 48 h; Potency, µM (top dose mostly 46.1 µM), for the others: at the highest dose activity, negative = less viability, usual class: cytotoxic; actives 1.6% (n = 360,000); AID 686970;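 note: NT is the 2HG producing partner of a matched IDH1 knockdown line; 0% = DMSO-treated cells and -100% = media-only wells without cells; nearly all actives have a fitted effect of over 55% in size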
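Toxicity toward the 2HG-producing NT line was scored as %Activity, normalised to DMSO and no-cell wells, from CellTiter-Glo luminescence after 48 hours' treatment.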
Active calls of the source: *; ! = a repeat was not active. Calls come from the whole dose curve; as a rule, active = well fitted curve in the direction sought with a large enough effect; inconclusive = small, poorly fitted or top-dose-only effect, or another doubt; inactive = no such curve, though single readings can be large; an effect the other way counts as inactive or inconclusive. Unless noted, % is set by controls: 0 for no effect and ±100 for the full control effect; potency is the fitted concentration of half-maximal effect.

How did CCOc1ccc(/C=N/OCC(=O)Nc2ccc(OCc3ccccc3)cc2)cc1OC do in these assays?
KB-V1 cytotox: inconclusive; HT1080 IDH1KD tx: 1%; KB-3-1 tox: inactive; HT1080-NT tox: 8%

What do the screens show for `CN(c1ccc(/C=C/c2ccccc2)cc1)P1(=O)NCCCO1` (stereo unspecified)?
KB-V1 cytotox: inactive; KB-3-1 tox: inactive

Results for CC(C)N1CCC2(CC1)N=C(c1ccc3c(c1)OCO3)CC(c1cc(Cl)ccc1O)N2 (stereo unspecified) ?
KB-V1 cytotox: inconclusive; HT1080 IDH1KD tx: inconclusive; KB-3-1 tox: 15µM*; HT1080-NT tox: inconclusive

Results for C=CCn1c(O)c(C2=c3ccccc3=NC2=O)c2ccccc21 ?
KB-V1 cytotox: inactive; HT1080 IDH1KD tx: 21µM*; KB-3-1 tox: inconclusive; HT1080-NT tox: 23µM*

What do the screens show for `CCn1c(=O)cc(SCC(=O)Nc2ccc3c(c2)OCCO3)c2ccccc21`?
KB-V1 cytotox: 16µM*; HT1080 IDH1KD tx: -5%; KB-3-1 tox: inactive; HT1080-NT tox: 2%

Results for O=C(Nc1ccccc1)Nc1cccc(C(F)(F)F)c1 ?
KB-V1 cytotox: inactive; HT1080 IDH1KD tx: -1%; KB-3-1 tox: inactive; HT1080-NT tox: 0%

Results for CCc1ccc(NC(=O)Cn2c(=O)n(-c3ccc(Cl)c(Cl)c3)c(=O)c3c(C)c(C)sc32)cc1 ?
KB-V1 cytotox: inactive; KB-3-1 tox: inactive

Results for CCOc1cc2c3c(c1)C(C)CC(C)(C)N3C(=O)C2=O (stereo unspecified) ?
KB-V1 cytotox: 15µM*; HT1080 IDH1KD tx: 3%; KB-3-1 tox: inactive; HT1080-NT tox: 5%

How did O=C(Cc1cccs1)Nc1nc2c(s1)CCCC2 do in these assays?
KB-V1 cytotox: 12µM*; HT1080 IDH1KD tx: 1.1µM*; KB-3-1 tox: inconclusive; HT1080-NT tox: inconclusive

Results for O=C1CCCc2c1[nH]c1ccccc21 ?
KB-V1 cytotox: inactive; HT1080 IDH1KD tx: 5%; KB-3-1 tox: inactive; HT1080-NT tox: 7%

What do the screens show for `CN(CCOc1ccc(Cl)cc1)C(=O)c1cc(-c2ccco2)nc2ccccc12`?
KB-V1 cytotox: 16µM*; HT1080 IDH1KD tx: -14%; KB-3-1 tox: inactive; HT1080-NT tox: -5%

How did Cc1ccc(-n2c(=O)c3c(c4cc(C)ccc4n3C)n(CC(=O)NCCC3=CCCCC3)c2=O)cc1 do in these assays?
KB-V1 cytotox: inactive; KB-3-1 tox: inactive

Results for COc1ccc(OC)c(CCNC(=O)CS(=O)(=O)Cc2nc(-c3ccccc3C)oc2C)c1 ?
KB-V1 cytotox: 6.5µM*; HT1080 IDH1KD tx: 1%; KB-3-1 tox: inconclusive; HT1080-NT tox: 3%

What do the screens show for `C=CCN1C(=O)C(C)(C)N(C(C)=O)c2ccccc21`?
KB-V1 cytotox: inactive; HT1080 IDH1KD tx: -1%; KB-3-1 tox: inactive; HT1080-NT tox: 4%

How did O=C(CSc1nc(-c2ccc(F)cc2)[nH]c1-c1ccc(F)cc1)Nc1ccc2c(c1)OCCO2 do in these assays?
KB-V1 cytotox: 18µM*; KB-3-1 tox: inconclusive

Results for CCNC(=O)N1CCN(CCCC(c2ccc(F)cc2)c2ccc(F)cc2)CC1 ?
KB-V1 cytotox: inconclusive; HT1080 IDH1KD tx: inconclusive; KB-3-1 tox: inactive; HT1080-NT tox: 16µM*

Results for COCCCN(Cc1ccco1)C(=O)c1cc2c(s1)-c1ccccc1OC2 ?
KB-V1 cytotox: 10µM*; KB-3-1 tox: inconclusive

How did O=S(=O)(NCCSc1nnnn1-c1ccccc1)c1cccs1 do in these assays?
KB-V1 cytotox: 16µM*; HT1080 IDH1KD tx: 1%; KB-3-1 tox: inactive; HT1080-NT tox: 4%

What do the screens show for `Cc1cccc(C)c1OCC(O)CN1CCC(CN2C(=O)c3cccc4cccc(c34)C2=O)CC1` (stereo unspecified)?
KB-V1 cytotox: inconclusive; HT1080 IDH1KD tx: -10%; KB-3-1 tox: 21µM*; HT1080-NT tox: 1%

What do the screens show for `Cc1ccc(Nc2nc(N)nc(CCl)n2)c(C)c1`?
KB-V1 cytotox: inconclusive; HT1080 IDH1KD tx: inconclusive; KB-3-1 tox: inconclusive; HT1080-NT tox: 5.8µM*

Results for O=c1c2ccccc2nc(/C=C/c2cccc([N+](=O)[O-])c2)n1CCO ?
KB-V1 cytotox: inconclusive; HT1080 IDH1KD tx: -10%; KB-3-1 tox: inactive; HT1080-NT tox: -17%

Results for COc1ccc(OC)c(NC(=O)CSc2nc3n[nH]c(C)c3c(=N)n2-c2cccc(Cl)c2C)c1 ?
KB-V1 cytotox: inconclusive; HT1080 IDH1KD tx: 23µM*; KB-3-1 tox: inconclusive; HT1080-NT tox: -18%

What do the screens show for `COc1cc(C(=O)OCC#N)ccc1OCc1c(C)noc1C`?
KB-V1 cytotox: inconclusive; HT1080 IDH1KD tx: 26µM*; KB-3-1 tox: inconclusive; HT1080-NT tox: inconclusive

Results for CC(C)(C)NC(=O)C(c1ccc(-c2ccccc2)cc1)N(C[C@H]1CC[C@@H]([C@@H]2CC[C@H](CO)O2)O1)C(=O)c1cccc(Cl)c1 (stereo partly specified) ?
KB-V1 cytotox: inactive; HT1080 IDH1KD tx: -24%; KB-3-1 tox: 15µM*; HT1080-NT tox: -2%

What do the screens show for `COc1ccc(C2=C(C)C(=O)N(Cc3ccc(C(=O)Nc4ccc(F)cc4C)cc3)S2(=O)=O)cc1`?
KB-V1 cytotox: inactive; KB-3-1 tox: 4.6µM*

Results for CCCCNS(=O)(=O)c1ccc(NC(=O)Cc2ccc(OC)cc2)cc1 ?
KB-V1 cytotox: inactive; HT1080 IDH1KD tx: -9%; KB-3-1 tox: inactive; HT1080-NT tox: -1%

How did Cc1ccc(C(=O)N2CCN(c3cccc(Cl)c3)CC2)cc1-n1c(C)nc2cccnc21 do in these assays?
KB-V1 cytotox: inactive; KB-3-1 tox: inactive

How did COc1ccc(NC(=O)Cn2nnc(C(=O)NCc3cccs3)c2N)cc1 do in these assays?
KB-V1 cytotox: inactive; HT1080 IDH1KD tx: inconclusive; KB-3-1 tox: inactive; HT1080-NT tox: inconclusive

How did O=S(=O)(c1ccc(N=C2NN=C(c3cc(F)ccc3F)CS2)cc1)N1CCOCC1 do in these assays?
KB-V1 cytotox: inconclusive; HT1080 IDH1KD tx: 16µM*; KB-3-1 tox: inconclusive; HT1080-NT tox: inconclusive

What do the screens show for `Cc1ccccc1OCC(O)Cn1c2ccccc2c2ccccc21` (stereo unspecified)?
KB-V1 cytotox: 21µM*; HT1080 IDH1KD tx: inconclusive; KB-3-1 tox: inactive; HT1080-NT tox: inconclusive

Results for CCOC(=O)C(C)N1N=C(/C=C/c2ccc(C)cc2)CCC1=O (stereo unspecified) ?
KB-V1 cytotox: 16µM*; HT1080 IDH1KD tx: -5%; KB-3-1 tox: inconclusive; HT1080-NT tox: -20%

What do the screens show for `Cc1ccc(-c2[nH]ncc2CNC(C)c2ccccc2)cc1` (stereo unspecified)?
KB-V1 cytotox: inactive; KB-3-1 tox: inactive

What do the screens show for `O=C(Nc1ccc(F)cc1)c1cccnc1Oc1ccccc1`?
KB-V1 cytotox: inactive; HT1080 IDH1KD tx: 4%; KB-3-1 tox: inactive; HT1080-NT tox: 3%

Results for O=C(Nn1c(SCc2cccc([N+](=O)[O-])c2)nc2ccccc2c1=O)c1ccccc1 ?
KB-V1 cytotox: inconclusive; HT1080 IDH1KD tx: -14%; KB-3-1 tox: inactive; HT1080-NT tox: -4%
